Screening data: PubChem BioAssay, National Center for Advancing Translational Sciences (NCATS)
Rows were chosen to be rich in hits. Some 12% of all compounds tested hit in one or more screens of this group.
BAZ2B block: blocks human BAZ2B | Q9UIF8 | AlphaScreen BAZ2B-H3K14Ac peptide displacement | Potency, µM (series often up to 114 µM), inactives show top-dose activity change, negative = inhibition, most hits filed as inhibitors | 360,000 compounds, 4.4% hits; also: potency is read from the fitted curve at half-maximal effect; % is scaled to controls: 0 for no effect and ±100 for the full control effect; nearly all actives have a fitted effect of over 60% in size
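In this displacement format the biotinylated H3(5-23) peptide acetylated at Lys14 serves as ligand at 50 nM, with BAZ2B at 50 nM in PBS pH 7.4 containing 0.01% Tween-20. Donor and acceptor beads are 10 ug/mL final.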
PLK1 PBD inh: blocks phosphopeptide binding to human PLK1 polo-box domain | 360,000 compounds, 2.8% hits | Potency, µM, for inactives: max response, negative = inhibition, actives largely listed as inhibitors | Plk1 PBD binding of FITC phosphopeptide, fluorescence polarization | P53350; also: potency is read from the fitted curve at half-maximal effect; series mostly up to about 57 µM; % is scaled to controls: 0 for no effect and ±100 for the full control effect; nearly all actives have a fitted effect of over 65% in size
JMJD2A Tudor inh: inhibitors of human JMJD2A Tudor domain; O75164; AlphaScreen JMJD2A-Tudor / H3K4me3 peptide binding; Potency, µM (doses to about 114 µM), for the others: at the top dose activity change, negative = inhibition, actives largely listed as inhibitors; 390,000 compounds, 4.4% hits; also: potency is read from the fitted curve at half-maximal effect; % is scaled to controls: 0 for no effect and ±100 for the full control effect; nearly all actives have a fitted effect of over 50% in size
Target sequence (O75164 whole entry, looked up, the tested form may be a part): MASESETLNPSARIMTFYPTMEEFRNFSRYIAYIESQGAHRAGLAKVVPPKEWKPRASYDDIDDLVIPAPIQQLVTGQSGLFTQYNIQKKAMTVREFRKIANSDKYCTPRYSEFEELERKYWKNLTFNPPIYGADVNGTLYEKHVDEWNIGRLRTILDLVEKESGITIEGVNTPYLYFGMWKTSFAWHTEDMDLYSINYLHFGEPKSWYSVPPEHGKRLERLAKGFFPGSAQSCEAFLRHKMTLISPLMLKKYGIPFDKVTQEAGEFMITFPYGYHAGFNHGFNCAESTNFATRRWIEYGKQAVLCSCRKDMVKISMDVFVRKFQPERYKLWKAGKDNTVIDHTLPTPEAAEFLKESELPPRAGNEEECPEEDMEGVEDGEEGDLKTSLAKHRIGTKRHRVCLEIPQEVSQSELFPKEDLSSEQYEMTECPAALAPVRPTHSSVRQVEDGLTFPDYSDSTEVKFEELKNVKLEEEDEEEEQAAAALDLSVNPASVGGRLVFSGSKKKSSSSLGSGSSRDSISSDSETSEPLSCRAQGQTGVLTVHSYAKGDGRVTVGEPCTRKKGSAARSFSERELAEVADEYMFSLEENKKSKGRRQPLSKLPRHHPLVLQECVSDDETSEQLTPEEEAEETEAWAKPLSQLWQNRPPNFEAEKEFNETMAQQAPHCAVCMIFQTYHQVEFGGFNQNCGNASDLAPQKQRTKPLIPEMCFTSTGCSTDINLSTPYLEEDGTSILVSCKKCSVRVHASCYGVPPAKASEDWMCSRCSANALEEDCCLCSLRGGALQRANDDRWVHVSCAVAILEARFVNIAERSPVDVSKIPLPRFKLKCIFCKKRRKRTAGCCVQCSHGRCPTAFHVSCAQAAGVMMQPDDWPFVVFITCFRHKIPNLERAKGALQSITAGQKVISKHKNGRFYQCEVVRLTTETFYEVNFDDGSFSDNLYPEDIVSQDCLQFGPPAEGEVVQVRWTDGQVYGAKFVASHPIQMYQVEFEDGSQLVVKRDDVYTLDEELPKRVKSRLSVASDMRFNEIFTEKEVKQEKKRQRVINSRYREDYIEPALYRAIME
HP1b binding inh: inhibitors of HP1-beta chromodomain binding to methylated histone tails; 390,000 compounds, 0.56% hits; P83916; Potency, µM (series often up to 114 µM), for inactives: top-dose activity change, negative = inhibition, actives largely listed as inhibitors; AlphaScreen HP1-beta / biotin-H3K9me3 peptide binding; also: potency is read from the fitted curve at half-maximal effect; nearly all actives have a fitted effect of over 70% in size
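HP1-beta protein (50 nM final) preincubated 30 min at room temperature with biotinylated H3(1-18)K9me3 peptide (50 nM) in PBS pH 7.4, 0.01% Tween-20, then compound added for 30 min. AlphaScreen streptavidin donor/nickel chelate acceptor beads (10 ug/mL final), 30 min dark, luminescence read.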
G9a block: inhibitors of human histone lysine methyltransferase G9a | Q96KQ7 | 350,000 compounds, 8.8% hits | Potency, µM (top dose mostly 102 µM), without a hit: at the highest dose activity, negative = inhibition, hits mostly inhibitors | G9a H3K9 monomethylation, AlphaScreen, 2 h | AID 504332; also: potency is read from the fitted curve at half-maximal effect; % is scaled to controls: 0 for no effect and ±100 for the full control effect; nearly all actives have a fitted effect of over 75% in size
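Using a bead-based AlphaScreen, monomethylated H3K9 product from 2 h room-temperature reactions (G9a 20 nM, peptide 500 nM, SAM 20 uM) was detected with 0.5 ug/mL rabbit anti-H3K9me1 antibody.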
PI5P4Ka inh: blocks human PI5P4K alpha kinase activity; P48426; PI5P4Kalpha enzyme, ADP-Glo luminescence, 60 min; stronger effect = lower value; max response, %; 330,000 compounds, 1.2% hits; AID 652105; active = max response of -50% or lower; inconclusive = between -30% and -50%; inactive = -30% or higher; also: value at the top dose of about 77 µM; % is scaled to controls: 0 for no effect and ±100 for the full control effect
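Luminescence from ADP-Glo served as readout of PI5P4Kalpha activity in a qHTS format. Reaction: enzyme, substrate, compound, ATP at 5 microM final, 60 min at RT.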
Starred values were filed as active, the others as inactive; u = inconclusive; x = no result shown; ! = a repeat was not active; [ ] = remark or other dose. Unless noted, calls follow the shape of the dose curve; as a rule, active = well fitted curve in the direction sought with a large enough effect; inconclusive = small, poorly fitted or top-dose-only effect, or another doubt; inactive = no such curve, though single readings can be large; an effect the other way counts as inactive or inconclusive.

SMILES	BAZ2B block	PLK1 PBD inh	JMJD2A Tudor inh	HP1b binding inh	G9a block	PI5P4Ka inh
CSc1nc2ncnc(N)c2[nH]1	-27%	-11%	79µM*	7%	45µM*	-8
CNc1nc(-c2ccc3c(c2)CCN3C(=O)c2ccc(F)cc2)cs1	u	-24%	-27%	9%	32µM*	1
CCNc1oc(COc2cccc(C)c2)nc1C#N	-11%	3%	-20%	9%	-5%	0
CCOC(=O)c1[nH]c(=O)[nH]c1COC(=O)c1cc2ccccc2o1	-38%	u	u	u	7.9µM*	-17
O=S1(=O)CCOC[C@H](CC2CCCCC2)N1Cc1ccccc1Br	-19%	6%	19%	69%	19%	20
COc1ccc(Cl)cc1NC(=O)Cn1ccn(-c2cc(C)cc(C)c2)c(=O)c1=O	-39%	x	-12%	10%	-3%[59 µM]	x
COCCCNCCOCCOc1ccc(C)cc1Br	u	-14%	50µM*	19%	u	7
Cc1nn(C)c2c1c(C(F)(F)F)cc(=O)n2CC(=O)NCCC(C)C	-2%	x	0%	21%	13%[59 µM]	x
CCOc1ccccc1OC(=O)c1cc2ccccc2oc1=O	-22%	21µM*	u	20%	0%	-22
c1cc2c3c(cccc3c1)NC1(CCCC1)N2	x	-16%	u	-16%	x	u
CCOc1cc(CNc2ccc(N3CCCCC3)cc2)cc(Br)c1OCC(=O)NC(C)(C)C	11µM*	-7%	10µM*	u	10µM*	1
COc1ccc(C2C(C#N)=C(N)N(c3cccnc3)C3=C2C(=O)CC(C)(C)C3)cc1OC (stereo not drawn)	-29%	-19%	-11%	53%	35µM*	2
Cc1ccc(S(=O)(=O)N2CCN(c3nc(C(N)=O)nc4ccccc34)CC2)cc1	x	x	-9%	36%	x	x
C=CCn1cccc(C(=O)Nc2ccc(N(C)C)cc2)c1=O	-27%	0%	u	-21%	13µM*	-5
CC1(C(=O)NS(=O)(=O)c2ccc(C#N)cc2)CCN1C(=O)Cc1cccc2ccccc12 (stereo not drawn)	x	3%	x	x	x	3
CCC(C)NC(=O)Cn1c(=O)n(CC2CCC(C(=O)NC)CC2)c(=O)c2sccc21 (stereo not drawn)	-1%	x	-4%	38%	3%[59 µM]	x
CC(C)(C)NC(=O)C1CC(=O)N(CCc2ccc(F)cc2)C1 (stereo not drawn)	13%	-8%	-10%	41%	21%	1
C[C@@H]1CN([C@H](C)CO)C(=O)c2cc(NC(=O)c3ccncc3)ccc2O[C@@H]1CN(C)C(=O)Nc1ccccc1	x	-25%	50µM*	4%	x	-21
Cc1ccc(C)n1/N=C1/NC(=O)CS1	-8%	u	79µM*	-50%	-50%	-52*
COc1cc(C)c(NC(=O)c2cccc(S(=O)(=O)N3CCCC3)c2)cc1OC	x	-2%	-14%	27%[57 µM]	x	0
c1ccc(CNCc2nnc(-c3cc4ccccc4[nH]3)o2)cc1	x	x	-12%	x	x	x
COc1ccc(N2CCN(c3ccc(S(=O)(=O)N(C(C)C)C(C)C)cn3)CC2)cc1	-4%	-15%	-12%	17%	u	-9
CCOc1cc(CNn2cn[nH]c2=S)cc(Cl)c1OCc1ccccc1F	-2%	-10%	u	9%	7.9µM*	8
COc1ccc(CNC(=O)CSc2ncc(S(=O)(=O)c3ccc(Br)cc3)c(=O)[nH]2)cc1	-1%	x	-14%	22%	-7%[59 µM]	x
Cc1nn(C)c(C)c1CN(C)C(=O)C1CCC(=O)N(C2CCCCCC2)C1 (stereo not drawn)	11%	-7%	-2%	17%	x	-1
SMILES	BAZ2B block	PLK1 PBD inh	JMJD2A Tudor inh	HP1b binding inh	G9a block	PI5P4Ka inh
COc1ccc(CNC(=O)[C@H](C)[C@@H]2C[C@@]2(C)[C@@H](NC(=O)OCc2ccccc2)c2ccccc2)cc1OC	-37%	0%	-12%	38%	50µM*	-9
CCOc1ccc(N(CC)C(=O)c2nn(-c3ccc(OC)cc3)c(=O)c3c2c2ccccc2n3C)cc1	-3%	27µM*	-35%	-12%	12%	1
COc1ccc(C(=O)N/C(=C/c2cccnc2)C(=O)Nc2cccc(C(C)=O)c2)cc1OC	3%	30µM*	56µM*	1%	0%[12.7 µM]	-8
C[C@@H](O)C1NC(=O)[C@H](CCCCN)NC(=O)c2cc([N+](=O)[O-])cc(I)c2OCC[C@@H](C(N)=O)NC1=O (stereo partly drawn)	u	-11%	56µM*	-9%	8.9µM*	0
Cc1cc(C)c(NC(=O)C(=O)NCC(c2cccnc2)N2CCN(c3ccccc3F)CC2)c(C)c1 (stereo not drawn)	-17%	x	9%	44%	-2%[59 µM]	x
Cc1ccc(-n2c(C)c3c(C)nnc(C)c3c2C)cc1C	-11%	-15%	u	-22%	13%[12.7 µM]	-28
O=c1cc(-c2ccccc2Cl)oc2ccc([N+](=O)[O-])c(O)c12	u	u	-36%	12%	50µM*!	-7
O=C(Nc1ccccc1N1CCCC1)c1ccc2c(c1)OCO2	-39%	-15%	-17%[57.1 µM]	22%	45µM*	1
COc1ccc(/C=N/NC(=O)c2cccnc2)cc1Cn1nc([N+](=O)[O-])c(Br)c1C	-24%	x	x	x	50µM*	x
COc1ccc(Nc2nnc(SCc3cc(=O)n4ccsc4n3)s2)cc1	-2%[57.1 µM]	u	22µM*	-2%	4µM*	x
Cc1cc(N=Nc2c(O)c3ccccc3[nH]c2=O)ccc1N=Nc1ccc(C(=O)N(C)C)cc1	u	-1%	u	13%	79µM*	-20
CCCc1nnc(NC(=O)c2nc(S(=O)(=O)Cc3ccc(C)cc3)ncc2Cl)s1	-20%	-21%	-16%	55%	13µM*	-4
Cc1ccc(C(=O)OCC(=O)NNC(=O)COc2ccc(Cl)cc2)c(O)c1	6%	2%	-16%	54%	2%[12.7 µM]	0
CCOc1ccc(NC(=O)Cn2nc(-c3ccncc3)ccc2=O)cc1	5%	x	-3%	13%[57 µM]	12%[59 µM]	x
COc1ccc(NC(=O)c2c(OC)cccc2OC)c(OC)c1	50µM*	-8%	56µM*	u	u	x
COc1ccc(C2Nc3ccccc3C(=O)N2CCCN(C)C)cc1COc1ccc(NC(C)=O)cc1 (stereo not drawn)	x	x	79µM*	x	x	x
COc1ccc(-c2nc3cc(C(C)C)ccc3o2)cc1NC(=O)c1ccccc1[N+](=O)[O-]	-19%	x	-6%	26%	7%[59 µM]	x
CC(C)(C(=O)c1ccccc1)/[N+]([O-])=C/c1ccccc1	x	3%	-17%	23%	x	x
